# PMC5540273 (PLoS ONE, 2017)
# Several values for one entry are separate records, joined by “and”; a condition that tells them apart may be missing. Identical values can stand only once. Like-named read-outs stand apart in the source and are kept apart here.
# Tests used:
# FGFR4 = details: concentration: 1 μM, replicates: in singlicate; n = 1
# FGR = details: concentration: 1 μM, replicates: in singlicate, n = 1
# FLT1 = details: concentration: 1 μM, replicates: in singlicate, n = 1
# FLT3-autoinhibited = details: concentration: 1 μM, replicates: in singlicate, n = 1
# FLT3 = details: concentration: 1 μM, replicates: in singlicate, n = 1
# FLT4 = details: concentration: 1 μM, replicates: in singlicate; n = 1
# FRK = details: concentration: 1 μM, replicates: in singlicate, n = 1
# FYN = details: concentration: 1 μM, replicates: in singlicate, n = 1
# GAK = details: concentration: 1 μM, replicates: in singlicate, n = 1
# GCN2(Kin.Dom.2,S808G) = tested on: T1, GCN2(Kin.Dom.2,S808G); details: concentration: 1 μM, replicates: in singlicate, n = 1
# T1 construct: gene EIF2AK4
# GRK1 = details: concentration: 1 μM, replicates: in singlicate, n = 1
# GRK2 = tested on: T2, GRK2; details: concentration: 1 μM, replicates: in singlicate; n = 1
# T2 construct: gene ADRBK1
# GRK3 = tested on: T3, GRK3; details: concentration: 1 μM, replicates: in singlicate, n = 1
# T3 construct: gene ADRBK2
# GRK4 = details: concentration: 1 μM, replicates: in singlicate, n = 1
# GRK7 = details: concentration: 1 μM, replicates: in singlicate; n = 1
# GSK3A = details: concentration: 1 μM, replicates: in singlicate, n = 1
# GSK3B = details: n = 1
# HASPIN = tested on: T4, HASPIN; details: concentration: 1 μM, replicates: in singlicate, n = 1
# T4 construct: gene GSG2
# HCK = details: concentration: 1 μM, replicates: in singlicate, n = 1
# HIPK1 = details: concentration: 1 μM, replicates: in singlicate, n = 1
# [1] = concentration: 1 μM, replicates: in singlicate
# 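Also: KINOMEscan kinase panel screen.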
compound,measurement,setting,value
COc1ccc(-c2oc3ncnc(N)c3c2-c2ccc(OC)cc2)cc1 [SB-589132],%Inh,FGFR4,3%
same,%Inh,FGR,43%
same,%Inh,FLT1,21%
same,%Inh,FLT3-autoinhibited,18%
same,%Inh,FLT3,13%
same,%Inh,FLT4,12%
same,%Inh,FRK,17%
same,%Inh,FYN,46%
same,%Inh,GAK,48%
same,%Inh,"GCN2(Kin.Dom.2,S808G)",41%
same,%Inh,GRK1,0%
same,%Inh,GRK2,0%
same,%Inh,GRK3,70%
same,%Inh,GRK4,9%
same,%Inh,GRK7,0%
same,%Inh,GSK3A,15%
same,%Inh,GSK3B; [1],0%
same,%Inh,HASPIN,64%
same,%Inh,HCK,14%
same,%Inh,HIPK1,0%
FC(F)(F)c1ccc(-c2nn3ncccc3c2-c2ccnc(Nc3cccc(C(F)(F)F)c3)n2)cc1 [GW828205],%Inh,FGFR4,3%
same,%Inh,FGR,58%
same,%Inh,FLT1,12%
same,%Inh,FLT3-autoinhibited,0%
same,%Inh,FLT3,0%
same,%Inh,FLT4,8%
same,%Inh,FRK,0%
same,%Inh,FYN,0%
same,%Inh,GAK,0%
same,%Inh,"GCN2(Kin.Dom.2,S808G)",0%
same,%Inh,GRK1,11%
same,%Inh,GRK2,0%
same,%Inh,GRK3,0%
same,%Inh,GRK4,25%
same,%Inh,GRK7,0%
same,%Inh,GSK3A,1%
same,%Inh,GSK3B; [1],10%
same,%Inh,HASPIN,0%
same,%Inh,HCK,10%
same,%Inh,HIPK1,39%
COc1ccc(-c2nc3n(c2-c2ccncc2)CCC3)cc1 [SKF-104493],%Inh,FGFR4,8%
same,%Inh,FGR; 1 µM,19% and 8%
same,%Inh,FLT1; 1 µM,6% and 11%
same,%Inh,FLT3-autoinhibited; 1 µM,22% and 0%
same,%Inh,FLT3; 1 µM,9% and 0%
same,%Inh,FLT4,0%
same,%Inh,FRK; 1 µM,5% and 0%
same,%Inh,FYN; 1 µM,0% and 28%
same,%Inh,GAK; 1 µM,13% and 41%
same,%Inh,"GCN2(Kin.Dom.2,S808G); 1 µM",27% and 0%
same,%Inh,GRK1; 1 µM,11% and 12%
same,%Inh,GRK2,0%
same,%Inh,GRK3; 1 µM,5% and 0%
same,%Inh,GRK4; 1 µM,27% and 2%
same,%Inh,GRK7,0%
same,%Inh,GSK3A; 1 µM,0% and 17%
same,%Inh,"GSK3B; concentration: 1 μM, replicates: in singlicate, 1 µM",27% and 1%
same,%Inh,HASPIN; 1 µM,28% and 0%
same,%Inh,HCK; 1 µM,10% and 0%
same,%Inh,HIPK1; 1 µM,8% and 0%
CC(=O)Nc1n[nH]c2ncc(-c3ccccc3)cc12 [SB-548492],%Inh,FGFR4,0%
same,%Inh,FGR,16%
same,%Inh,FLT1,25%
same,%Inh,FLT3-autoinhibited,47%
same,%Inh,FLT3,74%
same,%Inh,FLT4,0%
same,%Inh,FRK,0%
same,%Inh,FYN,0%
same,%Inh,GAK,31%
same,%Inh,"GCN2(Kin.Dom.2,S808G)",27%
same,%Inh,GRK1,26%
same,%Inh,GRK2,0%
same,%Inh,GRK3,0%
same,%Inh,GRK4,18%
same,%Inh,GRK7,31%
same,%Inh,GSK3A,78%
same,%Inh,GSK3B; 1 µM,50%
same,%Inh,HASPIN,42%
same,%Inh,HCK,9%
same,%Inh,HIPK1,45%
CN1c2ccc(-c3ccc(C(=O)NCCO)cc3)cc2-c2[nH]ncc2S1(=O)=O,%Inh,FGFR4,8%
same,%Inh,FGR,34%
same,%Inh,FLT1,11%
same,%Inh,FLT3-autoinhibited,20%
same,%Inh,FLT3,37%
same,%Inh,FLT4,7%
same,%Inh,FRK,1%
same,%Inh,FYN,15%
same,%Inh,GAK,21%
same,%Inh,"GCN2(Kin.Dom.2,S808G)",34%
same,%Inh,GRK1,4%
same,%Inh,GRK2,0%
same,%Inh,GRK3,0%
same,%Inh,GRK4,1%
same,%Inh,GRK7,22%
same,%Inh,GSK3A,8%
same,%Inh,GSK3B; [1],32%
same,%Inh,HASPIN,21%
same,%Inh,HCK,16%
same,%Inh,HIPK1,67%
O=C(c1ccc(-c2cc(-c3c[nH]nc3-c3ccccn3)ccn2)cc1)N1CCCC1 [GW792479],%Inh,FGFR4,0%
same,%Inh,FGR,17%
same,%Inh,FLT1,18%
same,%Inh,FLT3-autoinhibited,0%
same,%Inh,FLT3,8%
same,%Inh,FLT4,0%
same,%Inh,FRK,0%
same,%Inh,FYN,5%
same,%Inh,GAK,33%
same,%Inh,"GCN2(Kin.Dom.2,S808G)",0%
same,%Inh,GRK1,21%
same,%Inh,GRK2,0%
same,%Inh,GRK3,0%
same,%Inh,GRK4,0%
same,%Inh,GRK7,0%
same,%Inh,GSK3A,14%
same,%Inh,GSK3B; [1],0%
same,%Inh,HASPIN,2%
same,%Inh,HCK,12%
same,%Inh,HIPK1,42%
O=C(NCCCN1CCCC1=O)c1cnc(NCc2cc(Cl)ccc2Cl)nc1NC1CCNCC1,%Inh,FGFR4,0%
same,%Inh,FGR,1%
same,%Inh,FLT1,0%
same,%Inh,FLT3-autoinhibited,0%
same,%Inh,FLT3,0%
same,%Inh,FLT4,7%
same,%Inh,FRK,0%
same,%Inh,FYN,6%
same,%Inh,GAK,0%
same,%Inh,"GCN2(Kin.Dom.2,S808G)",0%
same,%Inh,GRK1,33%
same,%Inh,GRK2,2%
same,%Inh,GRK3,22%
same,%Inh,GRK4,0%
same,%Inh,GRK7,68%
same,%Inh,GSK3A,0%
same,%Inh,GSK3B; [1],0%
same,%Inh,HASPIN,0%
same,%Inh,HCK,3%
same,%Inh,HIPK1,5%
CN1CCC(n2cnc(-c3ccc(F)cc3)c2-c2ccnc(NC3CCNCC3)n2)CC1 [SB-229482],%Inh,FGFR4,0%
same,%Inh,FGR,0%
same,%Inh,FLT1,0%
same,%Inh,FLT3-autoinhibited,0%
same,%Inh,FLT3,27%
same,%Inh,FLT4,0%
same,%Inh,FRK,0%
same,%Inh,FYN,1%
same,%Inh,GAK,0%
same,%Inh,"GCN2(Kin.Dom.2,S808G)",0%
same,%Inh,GRK1,11%
same,%Inh,GRK2,33%
same,%Inh,GRK3,1%
same,%Inh,GRK4,26%
same,%Inh,GRK7,29%
same,%Inh,GSK3A,0%
same,%Inh,GSK3B; [1],17%
same,%Inh,HASPIN,16%
same,%Inh,HCK,3%
same,%Inh,HIPK1,32%
COc1ccc(NC(=O)c2ccc(-c3cc(-c4nnc(C)o4)ccc3C)cc2)cc1 [GW595885],%Inh,FGFR4,0%
same,%Inh,FGR,10%
same,%Inh,FLT1,19%
same,%Inh,FLT3-autoinhibited,0%
same,%Inh,FLT3,0%
same,%Inh,FLT4,0%
same,%Inh,FRK,10%
same,%Inh,FYN,6%
same,%Inh,GAK,0%
same,%Inh,"GCN2(Kin.Dom.2,S808G)",14%
same,%Inh,GRK1,0%
same,%Inh,GRK2,0%
same,%Inh,GRK3,99.2%
same,%Inh,GRK4,22%
same,%Inh,GRK7,0%
same,%Inh,GSK3A,32%
same,%Inh,GSK3B; [1],0%
same,%Inh,HASPIN,21%
same,%Inh,HCK,0%
same,%Inh,HIPK1,0%
COc1cc2ncnc(Nc3ccc(OCc4ccccc4Br)c(Cl)c3)c2cc1OC.Cl [GI261590],%Inh,FGFR4,9%
same,%Inh,FGR,43%
same,%Inh,FLT1,23%
same,%Inh,FLT3-autoinhibited,0%
same,%Inh,FLT3,0%
same,%Inh,FLT4,0%
same,%Inh,FRK,6%
same,%Inh,FYN,0%
same,%Inh,GAK,0%
same,%Inh,"GCN2(Kin.Dom.2,S808G)",24%
same,%Inh,GRK1,0%
same,%Inh,GRK2,0%
same,%Inh,GRK3,41%
same,%Inh,GRK4,0%
same,%Inh,GRK7,0%
same,%Inh,GSK3A,0%
same,%Inh,GSK3B; [1],10%
same,%Inh,HASPIN,34%
same,%Inh,HCK,25%
same,%Inh,HIPK1,0%
